About 45 (0.07%) of roughly 65,000 compounds were called active. Calls follow the shape of the full dose curve. Only a selection was taken, and actives are over-represented in it overall.

The subject of this test is T1, .
T1 sequence (whole entry): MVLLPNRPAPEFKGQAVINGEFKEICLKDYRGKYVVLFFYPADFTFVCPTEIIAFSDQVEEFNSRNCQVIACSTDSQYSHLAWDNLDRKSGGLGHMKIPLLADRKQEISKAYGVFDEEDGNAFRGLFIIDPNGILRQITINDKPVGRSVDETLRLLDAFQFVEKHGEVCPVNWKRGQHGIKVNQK
Briefly: Schistosoma Mansoni Peroxiredoxins (Prx2).
`COc1ccc(S(=O)(=O)N(Cc2cc3ccc(OC)cc3[nH]c2=O)CC2COCCO2)cc1` (stereo not given): the call was active.
The value for `Cc1cc(C)c2cc(CN(CC3CCCO3)S(=O)(=O)c3ccc4c(c3)OCCO4)c(=O)[nH]c2c1` (stereo not given) was “active”; that for `O=C1c2ccccc2C(=O)N1CCCCn1c(=O)oc2ccccc21` was “inactive”.
As for `CN(C)c1oc(-c2ccccc2Cl)nc1C#N`, the compound was called active.
In the case of `O=C(/N=C1\NC(=O)C(F)(C(F)(F)F)S1)NC1CCCCC1` (stereo not given), the call was active.
The value for `COC(=O)Cc1c(C)c2ccc(OC(=O)c3ccco3)cc2oc1=O` was “active”; that for `CCC(=O)Oc1ccc2c(C)c(Cl)c(=O)oc2c1` was “active”; that for `CCc1nc(OCCN(CC)CC)c2oc3ccccc3c2n1.Cl` was “inactive”.
In the case of `c1ccc(Cc2nn3c(C4COc5ccccc5O4)nnc3s2)cc1` (stereo not given), the compound was called inactive.
The value for `CC(=O)Oc1cc(OC(C)=O)c2c(C)cc(=O)oc2c1` was “active”.

The values above are taken from the GenesisPotency data set.
